Source: PubChem (several laboratories)
Hits are enriched below; roughly 0.83% of the tested compounds scored in any of these assays.
SRC2 inh: human SRC2 (NCOA2) inhibition; actives 0.17% (n = 370,000); inhibition, % at 9 µM; Q15596; HEK293 GAL4-SRC2 luciferase reporter, luminescence;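 active = inhibition above the mean inhibition of all tested compounds plus 3 SD, set per campaign, cut at about 52% in these data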;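 also: 0% = DMSO treated cells and 100% = cells given Gossypol at 36 µM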
SRC1 inh: inhibitors of human steroid receptor coactivator 1 (SRC1); Q15788; HEK293 GAL4-SRC1 luciferase reporter, luminescence; inhibition, % at 3.6 µM; actives 0.12% (n = 360,000); AID 588354;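 active = inhibition above the campaign mean plus 3 SD, with each screening campaign given its own cutoff, cut at about 60% in these data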;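 also: 0% = DMSO treated cells and 100% = gossypol at 36 µM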
Gli-Sufu antag: blocks Gli-Sufu signaling in a luciferase reporter; Sufu-KO-LIGHT fibroblasts, Gli luciferase reporter luminescence; inhibition, % at 5 µM; actives 0.74% (n = 340,000);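 active = inhibition above about 55%, limit read from the data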;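 also: 0% = DMSO-treated cells and 100% = wells with medium but no cells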
SRC3 inh: inhibits human SRC3 coactivator | Q9Y6Q9 | HEK293 GAL4-SRC3 luciferase reporter, luminescence | inhibition, % at 3.6 µM | actives 0.17% (n = 360,000);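 active = inhibition above a per-campaign cutoff, the mean of all compounds plus 3 SD, cut at about 60% in these data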;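 also: 0% = DMSO-treated cells and 100% = gossypol-treated cells at 36 µM; higher means less SRC3-driven luciferase light from the GAL4 reporter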
NR5A2 inv ag: suppresses constitutive activity of human LRH-1 | O00482 | HEK293T StAR-luciferase reporter, LRH-1 transfected, 24 h | actives 0.13% (n = 360,000) | inhibition, % at 3.6 µM;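 active = inhibition above the mean inhibition of all tested compounds plus 3 SD, cut at about 73% in these data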;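 also: 0% = DMSO wells and 100% = reporter-only cells lacking LRH-1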
Gli antag conf: Gli-SUFU antagonism confirmation, single concentration; AID 602428; shares compounds with Gli-Sufu antag; Sufu-KO-LIGHT cells, Gli luciferase reporter, luminescence; inhibition, % at 5 µM; actives 40% (n = 2,500);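 active = mean inhibition at 5 µM reaching about 45%, limit read from the data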;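 also: plate controls were DMSO-treated cells for no effect and wells lacking cells for full effect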
Gli cytotox: cytotoxic in Gli-SUFU antagonist counter-screen; shares compounds with Gli-Sufu antag; Sufu-KO-LIGHT cells cytotoxicity, ATP luminescence; cytotoxicity, % at 5 µM; actives 32% (n = 2,500);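 active = mean cytotoxicity at 5 µM above about 25%, limit read from the data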;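 also: cells exposed to compound overnight for roughly 16 to 18 hours; plate controls were DMSO wells with cells for no effect and medium without cells for full effect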
Wnt3a counter: counter-screen for Gli-SUFU antagonists: Wnt3a reporter inhibition; shares compounds with Gli-Sufu antag; Wnt-LIGHT cells, Wnt3a-driven luciferase reporter, luminescence; inhibition, % at 6.25 µM; actives 20% (n = 2,500); AID 651995;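 active = mean inhibition above about 25%, limit read from the data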
Active calls of the source: *; / = no result given.

SMILES	SRC2 inh	SRC1 inh	Gli-Sufu antag	SRC3 inh	NR5A2 inv ag	Gli antag conf	Gli cytotox	Wnt3a counter
COc1ccc(/C=N/N2CCN(c3ccccc3OC)CC2)cc1OC	-7	-23	-10	-13	-20	/	/	/
CCN(C1CCCCC1)S(=O)(=O)c1ccc(S(=O)(=O)NCCc2ccncc2)cc1	16	10	11	19	-15	/	/	/
Cc1ccc(-n2c(SCC(=O)Nc3ccccc3-c3ccccc3)nnc2-c2cnccn2)cc1	26	/	/	/	/	/	/	/
COc1ccccc1N=C(C)C1=C(O)CC(c2ccccc2)CC1=O (stereo not drawn)	16	-3	56*	4	-20	54*	63*	-35
Cc1ccc(S(=O)(=O)NCCOc2nc(N(C)C)nc(N3CCOCC3)n2)cc1	-10	4	95*	13	-3	13	11	-13
Cc1cc(C(=O)CSc2ncnc3ccccc23)c(C)n1C1CC1	-5	-38	12	13	-20	/	/	/
C=CCNc1nc2c(c(=O)n(C)c(=O)n2C)n1CCCCCC	4	13	69*	27	46	75*	36*	40*
O=C1CCCC2=C1C(c1cccs1)Nc1ccccc1N2 (stereo not drawn)	-24	-6	-3	20	10	/	/	/
Fc1ccccc1COc1cccc(/C=N/n2cnnc2)c1	-8	-15	-8	-18	-82	/	/	/
CC(C)N(Cc1cn(Cc2ccccc2)nn1)S(=O)(=O)c1ccc(F)cc1Br	18	/	/	/	/	/	/	/
COc1cc(NS(=O)(=O)c2ccc(C)cc2C)cc(OC)c1OC	-10	12	53	29	33	50*	17	10
O=C(COC(=O)c1ccc(Sc2ncn[nH]2)c([N+](=O)[O-])c1)Nc1ccc(Cl)c(Cl)c1	-6	/	/	/	/	/	/	/
COc1ccccc1C(=O)NC1CCCCN(Cc2ccc(OC(F)(F)F)cc2)C1=O (stereo not drawn)	-12	/	/	/	/	/	/	/
CCNC(=O)NC(=O)COC(=O)CCCSc1nc2ccccc2[nH]1	-5	4	26	-12	12	/	/	/
NS(=O)(=O)c1ccc(CCNc2ncnc3sccc23)cc1	28	20	60*	15	33	55*	31*	28*
CCc1ccc(-c2cc(C)no2)cc1S(=O)(=O)NCCCN1CCN(c2ccccc2)CC1	30	-7	50	-30	3	18	29*	-55
COc1cccc(-c2nnc3n2N=C(c2ccc(Cl)cc2)CS3)c1	23	/	/	/	/	/	/	/
C/C(=N\NC(=O)C(=O)Nc1ccc(C)c(Cl)c1)c1ccncc1	7	-4	62*	25	3	62*	32*	24
Cc1ccc(C[n+]2cc(-c3ccc(Cl)cc3)n3c2CCC3)cc1	1	17	77*	14	22	79*	32*	19
O=C(c1cccc(S(=O)(=O)N2CCN(c3ccccc3)CC2)c1)N1CCCC(C(F)(F)F)C1 (stereo not drawn)	-13	21	55	16	-2	57*	15	-5
Cn1c(C(=O)NC2CCCC2)cc2c(=O)n(C)c3ccccc3c21	-34	3	99*	9	6	31	14	-22
COc1ccc(N(C(=O)Cc2cccs2)C(C(=O)NC2CCCC2)c2ccncc2)cc1OC (stereo not drawn)	4	11	-6	3	6	/	/	/
Cc1ccc(C(=O)C(C)OC(=O)c2ccc(Cl)nc2)cc1 (stereo not drawn)	12	18	-8	22	7	/	/	/
CC1(C)CC(N2CCCCC2)=CC(=[N+]2CCCCC2)C1	11	43	84*	48	56	87*	46*	48*
CC(C)CCc1noc(CN(C)CCC2CCOCC2)n1	10	-1	13	12	3	/	/	/
SMILES	SRC2 inh	SRC1 inh	Gli-Sufu antag	SRC3 inh	NR5A2 inv ag	Gli antag conf	Gli cytotox	Wnt3a counter
CC(COc1cccc(C(F)(F)F)c1)CN1CCC(C(O)(c2ccccc2)c2ccccc2)CC1 (stereo not drawn)	1	/	/	/	/	/	/	/
CC(C)(C)c1ccc(-n2ncc3c2CCCC3NC(=O)C2(C(N)=O)CC2)cc1 (stereo not drawn)	27	-12	76*	29	30	65*	30*	-10
O=C(Nc1ccc2oc(-c3ccccc3F)nc2c1)c1ccc2c(c1)OCCO2	-3	-13	54	-32	-26	12	12	-54
CCCCCn1c(N2CCN(c3cccc(Cl)c3)CC2)nc2c1c(=O)[nH]c(=O)n2C	0	11	-10	-3	19	/	/	/
O=C(CN1CCOCC1)NCc1cc([N+](=O)[O-])ccc1O	-3	-36	55*	12	11	22	0	-3
CC(C)(C)C1CCc2c(sc(NC(=O)CSc3ncn[nH]3)c2C#N)C1 (stereo not drawn)	6	15	3	2	-1	/	/	/
Cc1cccc(-c2cccc3c4c([nH]c23)[C@@H]2C[C@H](N(C)C(=O)NC3CCCCC3)[C@H]([C@H](C)O)C(=O)N2CC4)c1	-3	/	/	/	/	/	/	/
CCCCN1CCc2c(c3ccccc3n2Cc2ccccc2)C1	-41	-9	60*	-21	0	35	1	-31
O=C(C1CCN(Cc2ccc(F)cc2)CC1)N(CCc1ccccc1)Cc1ccccc1	24	-13	58*	12	-29	24	2	-49
CC(C)OC(=O)CCCCCN1C(=O)CSC1=S	-7	-1	-3	-18	17	/	/	/
COC(=O)[C@]12C[C@H](CC(=O)N3CCCCC3)C(=O)N(Cc3ccc4c(c3)OCO4)C1=C[C@H](C(C)C)O[C@@H]2C1CC1	13	/	/	/	/	/	/	/
COC(=O)[C@H]1C[C@@]2(N3CCCC3)c3ccccc3N[C@H]2N1S(C)(=O)=O	-16	/	/	/	/	/	/	/
CCCCCCCCN1C(=O)N2Cc3cc(OC)ccc3C2CS1(=O)=O (stereo not drawn)	-1	/	/	/	/	/	/	/
Cc1ccc(S(=O)(=O)NCc2ccncc2)cc1C	8	-5	74*	19	30	73*	26*	36*
COc1ccc(CCNc2ncnc3c2oc2ccccc23)cc1OC	18	25	73*	36	50	75*	28*	31*
Cc1cccc(-n2ncc3c2CCCC3NC(=O)Cc2c(C)noc2C)c1C (stereo not drawn)	16	1	59*	-11	28	29	31*	7
CC(C)(C)C(=O)OC12CCCN(C1)/C(=C/c1ccc(Cl)cc1)C2 (stereo not drawn)	10	/	/	/	/	/	/	/
COc1cccc(O)c1CN1CCC(C(=O)Nc2ccc(Oc3cccnc3)cc2)CC1	16	15	51	-13	14	35	5	4
CC(C)C[C@H]1COc2cc(Br)ccc2S(=O)(=O)N1Cc1cn(CCC2OCCCO2)nn1	12	/	/	/	/	/	/	/
O=C(Cc1cccc2ccccc12)Nc1nc2ccccc2[nH]1	16	-23	9	16	-5	/	/	/
